{
  "source": "the supplement of paper PMC10933113",
  "test_system": "THP-1",
  "test": "CD54 surface expression induction over DMSO control (% over DMSO); higher = stronger dendritic cell activation",
  "conditions": "exposure time: 24 h",
  "procedure": "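hCLAT-like CD54 and CD86 surface expression on THP1 cells after 24 h exposure at a single concentration (highest non-cytotoxic concentration, or 100-200 µM if not cytotoxic). Flow cytometry (iQue) was run on 5,000 live cells.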",
  "note": "± gives the uncertainty stated by the source.",
  "data": [
    {"smiles": "CC(C)CCCCCCCOC(=O)c1ccc(C(=O)OCCCCCCCC(C)C)c(C(=O)OCCCCCCCC(C)C)c1", "note": "[Triisodecyl trimellitate] (163 µM)", "values": [
      {"measurement": "CD54 surface expression induction", "value": "10.7 ± 46"}
    ]}
  ]
}
